Here are results for 12 molecules from PubChem BioAssay.

Activity calls are given as the source filed them. Unless noted, the rule behind the calls is not given here.

In test [1] the test system is Wnt5a (protein binding on small-molecule microarray). The test is described as follows: Wnt5a binders on small-molecule microarray, primary screen, biophysical, 635/667 nm fluorescence (AID 1142).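 Note: fluorescence read at 667 nm with signal to noise per printed feature.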 The settings on record: 635 nm fluorescence, higher = more signal.
The nature of test [2]: cell viability in Huh7 cells, primary screen, cytotoxicity control for HCV replication inhibitor project, CellTiter-Glo luminescence, basal, 48 h (AID 1143).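 Note: Huh7 hepatoma cells carrying a hepatitis C replication reporter with no stimulus; test concentration not given here.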 Particulars: Huh7 HCV replicon, higher = more signal, called active from +8 up or from −8 down. For orientation: ATP-based viability assays read luminescence as a measure of living cells.
Test [3] is described as follows: P. aeruginosa biofilm formation inhibitors, primary screen, PAO1 strain, BacTiter-Glo luminescence, LB-PBS (AID 1144). Particulars: 12 h, higher = more signal.
The nature of test [4]: CREB reporter modulators without forskolin, primary screen, cell-based, PC12, CRE-LacZ reporter, unstimulated (AID 1145). The settings on record: no forskolin, luminescence, 4.5 h, higher = more signal, called active from +8 up or from −8 down.
A short description of test [5]: CREB reporter modulators under forskolin, primary screen, cell-based, PC12, CRE-LacZ reporter, forskolin-stimulated (AID 1146).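 Note: PC12 cells with 6xCRE LacZ reporter stimulated by forskolin 10 µM; beta-galactosidase reporter signal reflecting CREB driven transcription.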 Particulars: luminescence, 4.5 h, higher = more signal, called active from +8 up or from −8 down.
Test [6] has as its target Streptavidin (Streptomyces avidinii) (UniProt P22629). The test is described as follows: streptavidin binders on small-molecule microarray, primary screen, artefact control for SMM compound annotation, biophysical, 635/667 nm fluorescence (AID 1147).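 Note: signal reflects streptavidin binding to arrayed compounds as a control protein.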 Particulars: streptavidin binding, higher = more signal.
Test [7] is described as follows: small-molecule binders of probe aInhba, primary screen, biochemical, small-molecule microarray, 635/667 nm fluorescence (AID 1148).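 Note: score merges 667nm spot fluorescence with signal-to-noise for antibody binding to printed compounds.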 Particulars: higher = more signal.
Test [8] has as its target Torsin-1A (Homo sapiens) (UniProt O14656). Kind of test: torsin A binders from cell lysate, primary screen, small-molecule microarray, wild-type, 635/667 nm (AID 1149). Particulars: COS7 hTOR1A-WT lysate, 635 nm fluorescence, higher = more signal.
Test [9] shares this target. Kind of test: small-molecule binders of mutant TOR1A in lysate, primary screen, cell lysate, small-molecule microarray, COS7 lysate, 635/667 nm fluorescence (AID 1150).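 Note: score pools 667 nm emission and signal to noise measuring lysate protein binding.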 Particulars: COS7 hTOR1A mutant lysate, 635 nm fluorescence, higher = more signal.
The test system of test [10] is Sonic hedgehog protein (Shh). The test is described as follows: small-molecule binders of Shh protein, primary screen, biochemical, small-molecule microarray, 635/667 nm fluorescence (AID 1151).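 Note: Shh protein binding to compounds spotted on small-molecule microarray slides; score combines spot fluorescence intensity with signal-to-noise across triplicate slides.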 The settings on record: small-molecule microarray binding, 635 nm fluorescence; higher = more signal.

Chain of Torsin-1A (Homo sapiens) (O14656 whole entry, looked up): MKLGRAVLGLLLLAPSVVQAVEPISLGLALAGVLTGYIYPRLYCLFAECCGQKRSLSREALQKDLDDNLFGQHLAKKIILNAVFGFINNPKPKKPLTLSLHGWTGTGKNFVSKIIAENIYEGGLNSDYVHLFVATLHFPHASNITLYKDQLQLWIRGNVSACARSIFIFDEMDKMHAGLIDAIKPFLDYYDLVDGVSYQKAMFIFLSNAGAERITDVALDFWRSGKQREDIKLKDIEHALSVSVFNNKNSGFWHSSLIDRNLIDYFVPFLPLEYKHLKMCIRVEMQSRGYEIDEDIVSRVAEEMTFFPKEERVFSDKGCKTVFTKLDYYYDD
Chain of Streptavidin (Streptomyces avidinii) (P22629 whole entry, looked up): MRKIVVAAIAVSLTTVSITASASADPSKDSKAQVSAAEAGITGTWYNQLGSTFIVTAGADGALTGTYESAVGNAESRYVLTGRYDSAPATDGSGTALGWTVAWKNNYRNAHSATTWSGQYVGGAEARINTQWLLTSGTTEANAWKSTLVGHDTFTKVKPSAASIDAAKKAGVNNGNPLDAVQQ

In the case of `CO[C@H]1O[C@H](CO)[C@@H](OC(=O)Nc2ccc(C(F)(F)F)cc2)[C@H](OC(=O)Nc2ccc3c(c2)OCO3)[C@H]1OC(=O)Nc1ccc2c(c1)OCO2`, the composite z-score in test [1] is 0.259; in test [6] it was 0.656; in test [7] it was 0.234; with Torsin-1A (Homo sapiens) [8], 0.201; in the test with Torsin-1A (Homo sapiens) [9] it was 0.746; in test [10], 0.99. Also, the z-score is -4.23 (inactive) in [2], 0.558 (inactive) in [3], 1.54 (inactive) in test [4] and 1.38 (inactive) in test [5].

In the case of `COC(=O)[C@@]1(Cc2ccc(OC)cc2)[C@H]2c3cc(C(=O)N(C)C)n(Cc4ccccc4)c3C[C@H]2CN1C(=O)c1ccccc1`, the composite z-score was -0.0424 in test [1]; 0.707 in test [6]; 0.0882 in [7]; -0.0982 with Torsin-1A (Homo sapiens) [8]; 0.14 with Torsin-1A (Homo sapiens) [9]; -1.21 in test [10]. The z-score is -3.07 (inactive) in test [2], -0.784 (inactive) in [3], -0.764 (inactive) in test [4] and 0.592 (inactive) in [5].

Take `COC(=O)[C@@]1(Cc2ccccc2)[C@H]2c3cc(C(=O)N4CCCC4)n(Cc4ccsc4Br)c3C[C@H]2CN1C(=O)c1ccccc1`: the composite z-score in test [1] is 0.38; in test [6], 1.21; in [7], 0.407; in the test with Torsin-1A (Homo sapiens) [8] it was 0.147; with Torsin-1A (Homo sapiens) [9] it was 0.894; in test [10], -1.01. The z-score was -3.12 (inactive) in test [2], 0.389 (inactive) in [3], 0.201 (inactive) in test [4] and -0.813 (inactive) in test [5].

For the molecule `Cc1ccc(F)cc1S(=O)(=O)N[C@@H]1CCN(Cc2ccc(Oc3ccccc3)cc2)C1`, the composite z-score in test [1] is -0.123; in test [6], -0.235; in test [7], -0.0403; with Torsin-1A (Homo sapiens) [8], 0.575; in the test with Torsin-1A (Homo sapiens) [9], 0.251; in test [10], 1.07. Besides, the z-score in [2] was -4.83 (inactive); in test [3], 0.913 (inactive); in [4], 0.677 (inactive); in test [5], 0.865 (inactive).

As for `O=C1c2ccccc2[C@](Cc2ccccc2I)(C(=O)NCc2ccccc2)[C@H](c2ccc(CO)cc2)N1C1CCCCC1`, the composite z-score in test [1] came to 0.52; in [6], 1.71; in test [7], 0.295; with Torsin-1A (Homo sapiens) [8], 0.326; with Torsin-1A (Homo sapiens) [9], 0.489; in test [10], 1.75. Further, the z-score is -4.84 (inactive) in test [2], -0.479 (inactive) in test [3], 0.0655 (inactive) in [4] and -0.183 (inactive) in test [5].

As to `CCOC(=O)C1=CC[C@@H](c2ccccc2)N(S(=O)(=O)c2ccc(C)cc2)C1`, the composite z-score was 0.0639 in [1]; 0.342 in test [6]; 0.0633 in [7]; 0.303 with Torsin-1A (Homo sapiens) [8]; 0.17 with Torsin-1A (Homo sapiens) [9]; -0.474 in test [10]. Besides, the z-score is -2.28 (inactive) in test [2], 0.84 (inactive) in test [3], 0.229 (inactive) in test [4] and 0.368 (inactive) in test [5].

`COc1ccc([Si](C)(C)[C@@H]2[C@@H](CC(=O)N3CCC[C@H]3CO)O[C@]3(C(=O)N(Cc4ccc(N5C(=O)c6cccc7cccc5c67)cc4)c4ccccc43)[C@H]2C)cc1`: the composite z-score amounted to 0.761 in test [1]; 0.0541 in test [6]; 0.0184 in test [7]; 0.344 with Torsin-1A (Homo sapiens) [8]; 0.72 with Torsin-1A (Homo sapiens) [9]; 2.06 in [10]. The z-score is -4.78 (inactive) in test [2], -0.489 (inactive) in test [3], 0.995 (inactive) in [4] and -0.0202 (inactive) in test [5].

Consider `Cc1ccc(S[C@]2(C(=O)NC3CC3)CC(=O)N(Cc3ccccc3Cl)[C@@H]2c2ccc(CO)cc2I)cc1`, for which the composite z-score in test [1] came to 1.3; in test [6], 0.163; in test [7], 0.0471; with Torsin-1A (Homo sapiens) [8], 0.765; in the test with Torsin-1A (Homo sapiens) [9], 1.01; in [10], 1.67. Moreover, the z-score in test [2] was -1.5 (inactive); in [3], -0.637 (inactive); in test [4], 0.145 (inactive); in [5] it was 1.13 (inactive).

For the molecule `COCCOC(=O)N1C(=O)[C@@]2(c3cc(C#Cc4ccc(OC)cc4)ccc31)[C@H](C(=O)NC[C@H](O)c1ccccc1)[C@H]1C(=O)O[C@H](c3ccccc3)[C@H](c3ccccc3)N1[C@@H]2c1ccc(O)cc1`, the composite z-score in [1] came to 0.317; in test [6] it was 0.582; in test [7] it was 0.0228; with Torsin-1A (Homo sapiens) [8] it was 0.772; with Torsin-1A (Homo sapiens) [9], 0.527; in test [10], 1.73. Also, the z-score in test [2] is -2.05 (inactive); in [3], -0.392 (inactive); in test [4] it was -1.01 (inactive); in [5], -1.19 (inactive).

`COc1ccc(NN2C(C(O)c3ccccn3)C=CC3C(=O)N(C4CCCCC4)C(=O)C32)cc1` (stereo not given): the composite z-score in [1] was 0.483; in [6], 1.37; in test [7], 0.0183; with Torsin-1A (Homo sapiens) [8] it was 0.0607; with Torsin-1A (Homo sapiens) [9], 0.542; in test [10], -0.0244. The z-score in [2] is -0.924 (inactive); in [3] it was -1.43 (inactive); in test [4] it was -0.471 (inactive); in test [5], -0.119 (inactive).

With `NC(=O)NCC#Cc1ccc2c(c1)[C@]1(C(=O)N2)[C@H](C(=O)Nc2nc3ccccc3s2)[C@H]2C(=O)O[C@H](c3ccccc3)[C@H](c3ccccc3)N2[C@@H]1c1ccc(O)cc1`, the composite z-score was 0.236 in [1]; 2.27 in [6]; 0.806 in [7]; 0.171 with Torsin-1A (Homo sapiens) [8]; -0.216 in the test with Torsin-1A (Homo sapiens) [9]; 0.922 in [10]. The z-score in test [2] is 0.0524 (inactive); in [3] it was 0.688 (inactive); in test [4], -1.15 (inactive); in test [5], -1.58 (inactive).

Turning to `O=c1cccc(-c2cccc(Cl)c2)o1`, the composite z-score in test [1] is 0.0303; in [6] it was 0.244; in test [7], 0.0047; with Torsin-1A (Homo sapiens) [8] it was 0.34; with Torsin-1A (Homo sapiens) [9], 0.617; in [10], -0.215. In addition, the z-score was -1.07 (inactive) in test [2], 0.96 (inactive) in [3], 0.631 (inactive) in test [4] and -1.05 (inactive) in [5].
